Bioassay records from PubChem BioAssay.
In the library only some 7.5% were active in any assay of this set; here they are far more common.
FLuc counter = inhibits or activates purified firefly luciferase, miR-21 counter-screen; 360,000 compounds, 6.9% hits; purified FLuc, Km substrates, luminescence inhibition; Potency, µM (highest dose often 57.5 µM), for inactives: top-dose activity change, negative = inhibition, most hits filed as inhibitors; P08659;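 note: plate controls were vehicle for no effect and reference inhibitor for full effect; nearly all actives have a fitted effect of over 55% in size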
Target sequence (P08659 whole entry, looked up): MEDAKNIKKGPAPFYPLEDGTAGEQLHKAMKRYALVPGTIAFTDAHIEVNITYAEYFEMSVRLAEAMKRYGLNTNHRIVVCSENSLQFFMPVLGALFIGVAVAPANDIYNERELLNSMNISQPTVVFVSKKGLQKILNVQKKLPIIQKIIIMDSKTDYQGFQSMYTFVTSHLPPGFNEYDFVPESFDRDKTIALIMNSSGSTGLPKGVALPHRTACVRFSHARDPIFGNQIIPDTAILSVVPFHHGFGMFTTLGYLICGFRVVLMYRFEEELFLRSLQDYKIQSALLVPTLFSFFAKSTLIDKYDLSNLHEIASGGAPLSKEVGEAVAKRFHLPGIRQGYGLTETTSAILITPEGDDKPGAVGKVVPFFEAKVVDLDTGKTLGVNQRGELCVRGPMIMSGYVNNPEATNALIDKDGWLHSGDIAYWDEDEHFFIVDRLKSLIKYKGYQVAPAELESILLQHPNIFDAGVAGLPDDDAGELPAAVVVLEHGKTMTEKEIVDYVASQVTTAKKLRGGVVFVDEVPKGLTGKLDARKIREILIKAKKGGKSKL
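Purified P. pyralis luciferase (10nM final) with 10uM D-luciferin and 10uM ATP (Km levels) in 50mM Tris acetate pH 7.5, 10mM Mg acetate, 0.01% Tween-20, 0.05% BSA; qHTS 6-point titration, ~60 µM downward; luminescence read.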
Rab9 prom act = Rab9 promoter activation; Huh7 Rab9 promoter-luciferase reporter, luminescence, 24 h; AID 485297; 320,000 compounds, 2.8% hits; Potency, µM (titrated, usually from 9.22 µM), for the others: top-dose activation, negative = inhibition, usual class: activators; note: % of control where 0% means no effect; nearly all actives have a fitted effect of over 60% in size
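Huh7 reporter line, Rab9 promoter upstream of luciferase. Compound exposure 24 h at 37 °C in reduced-serum medium with 10% FBS. Read-out: luminescence.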
SMN2 splice up = enhancers of SMN2 splice variant expression; HEK293 SMN2-luciferase splicing reporter, luminescence, 30-36 h; Potency, µM (highest dose often 46.1 µM), for the others: top-dose activity change, positive = activation, actives largely listed as activators; 210,000 compounds, 2.8% hits; AID 1458; note: % of control where 0% means no effect; nearly all actives have a fitted effect of over 55% in size
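HEK293 cells carry an SMN2 […]–luciferase reporter in which exon 7 inclusion puts luciferase in frame. Cells were plated 10-12 h before compound addition, then incubated 30-36 h at 37C. ONE-Glo luminescence was read; sodium butyrate at 4.5 mM final served as control.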
NPC1 promoter act = NPC1 promoter activation; Huh7 NPC1 promoter luciferase reporter, 24 h; Potency, µM (highest dose often 9.22 µM), inactives show top-dose activation, hits mostly activators; 320,000 compounds, 2.4% hits; note: % of control where 0% means no effect; nearly all actives have a fitted effect of over 60% in size
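Huh7 reporter cells (NPC1 promoter driving luciferase) are dosed with compound for 24 h at 37 °C, 5% CO2; luciferase detection reagent is then added and luminescence measured after 10 min at ambient temperature.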
Luc counter = blocks Kinase-Glo luciferase, a counter-screen artifact | Q27757 | Kinase-Glo luciferase, ATP luminescence, 8 min | Potency, µM (highest dose often 38.3 µM), without a hit: at the highest dose activity change, negative = inhibition, most hits filed as inhibitors | 200,000 compounds, 0.28% hits | AID 1379; note: % is set by controls: 0 for no effect and ±100 for the full control effect; nearly all actives have a fitted effect of over 60% in size
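Luminescence was the read-out, taken after 8-minute incubation at ambient temperature. Luciferase turned over luciferin with 10 uM ATP in imidazole pH 7.2 buffer containing KCl, MgCl2, Tween 20 and BSA.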
ELG1 genotoxic = inducers of genotoxicity in HEK293T ELG1-luciferase cells; 330,000 compounds, 1.3% hits; HEK293T ELG1-luciferase reporter, luminescence, 16 h; Potency, µM (doses to about 46 µM), without a hit: at the highest dose activity change, positive = activation, actives largely listed as activators; note: % of control where 0% means no effect; nearly all actives have a fitted effect of over 60% in size
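Cells (2,000/well) expressing the ELG1-luciferase fusion are dosed by pin tool and kept 16 hr at 37 °C, 5% CO2. Signal comes from ONE-Glo luciferase reagent after 30 min at room temperature.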
The depositor's hits bear a star; ? = inconclusive; · = no result given; [ ] = remark or other dose. Calls come from the whole dose curve; as a rule, active = well fitted curve in the direction sought with a large enough effect; inconclusive = small, poorly fitted or top-dose-only effect, or another doubt; inactive = no such curve, though single readings can be large; an effect the other way counts as inactive or inconclusive. Potency is the fitted concentration of half-maximal effect.

SMILES	FLuc counter	Rab9 prom act	SMN2 splice up	NPC1 promoter act	Luc counter	ELG1 genotoxic
Cc1ccccc1Nc1c(-c2ccc(Cl)cc2)nc2c(C)cccn12	0%	·	-9%	·	·	·
CCOC(=O)c1c(-c2ccccc2)oc2ccc(NS(=O)(=O)c3ccc(C(C)C)cc3)cc12	0%	·	-3%	·	·	·
O=C(O)c1ccccc1CSc1nc2ccccc2[nH]1	11µM*	?	·	?	·	?
COc1ccc(NC(=S)Nc2cccc(C(F)(F)F)c2)c(C)c1	0%	1%	-6%	2%	0%	-2%
Cc1ccc(CNC(=O)CS(=O)(=O)Cc2nc(-c3ccccc3C)oc2C)cc1	-12%	·	-1%	·	·	·
C/C(=N\NC(=O)c1cc(C)[nH]n1)c1cccs1	12µM*	0.32µM*	11µM*	1.1µM*	-23%	?
O=Nc1ccc(NOC(=O)c2ccccc2)cc1	0.095µM*	-3%	-38%	-3%	10µM*	-3%
CC(=O)Nc1ccc(-c2cc(C(=O)O)c3ccccc3n2)cc1	3.4µM*	0%	·	-3%	·	-2%
CCn1nnc2cc(C(=O)Nc3cc(OC)cc(OC)c3)ccc21	17µM*	24%	·	13%	·	?
O=C(COc1ccccc1Br)NC(=O)NC1CCCC1	12µM*	2.8µM*	·	27%	·	?
CC(C)NC(=O)N1CCC2(CC1)CCN(S(C)(=O)=O)CC2	·	·	-11%	·	-1%	·
Cn1c2ccccc2c2cc(/C=N/NC(=O)c3cc(O)cc(O)c3)ccc21	24µM*	?	·	2%	·	6%
CCc1nnc(NS(=O)(=O)c2ccc(NCc3cc(Cl)ccc3O)cc2)s1	1%	0%	·	-5%	·	3%
C=CCn1c(O)c(N=NC(=O)OCC)c2ccccc21	-11%	1%	-11%	9%	1%	-1%
CCc1ccc(CN2CCC(n3nccc3NC(=O)c3ccccc3)CC2)o1	-1%	-1%	·	2%	·	1%
Cc1cc(C)cc(OCC(=O)Nc2ccc(S(=O)(=O)Nc3onc(C)c3C)cc2)c1	?	·	-1%	·	·	·
O=C(NCCc1ccccc1)C1(c2cccs2)CCOCC1	-1%	·	·	·	·	·
Cc1ccc(C(=O)COC(=O)c2ccco2)cc1C	1.5µM*	13%	·	1%	·	23µM*
COc1ccc(/C=C/C(=O)N(C)c2ccccc2C(=O)O)cc1	-15%	3%	7%	1%	-1%	2%
O=C(/C=C\c1ccco1)Nc1cc([N+](=O)[O-])ccc1F	4%	-27%	-12%	-11%	0%	?
CCCNS(=O)(=O)c1cc(CN2C(=O)c3cccnc3C2=O)ccc1OC	-3%	-4%	·	-1%	·	6%
CCOC(=O)c1nc2sc3c(c2c(=O)[nH]1)CCC(C)C3 (stereo not given)	17µM*	-2%	·	-5%	·	1%
O=C(Nc1ccc2c(c1)OCCO2)N1CCN(c2ccc(F)cc2)CC1	-16%	-6%	-50%	6%	2%	20%
COc1ccc(CC(=O)NC(C)c2nnc(SCCOc3ccc(OC)cc3)n2C)cc1 (stereo not given)	-1%	2%	-23%	-1%	2%	-5%
Cn1c(-c2ccc(Br)o2)nc2ccccc21	2.4µM*	1.4µM*	13µM*	1.4µM*	10µM*	?
SMILES	FLuc counter	Rab9 prom act	SMN2 splice up	NPC1 promoter act	Luc counter	ELG1 genotoxic
CC(=O)Nc1ccc(NC(=S)NC(=O)c2oc3ccccc3c2C)cc1	0%	6%	-24%	1%	0%	10%
COc1ccc(-c2cc3c(=O)n(CC(=O)Nc4cccc(Cl)c4)nc(C)n3n2)cc1	1%	-2%	·	-6%	·	3%[9.26 µM]
COc1cc(C(=O)NC(=S)Nc2ccc(N3CCCC3)cc2)cc(OC)c1OC	3%	0%	·	-1%	·	-2%
O=C(CNC(=O)c1ccco1)NCC(=O)OCc1c(F)cccc1Cl	5%	11%	·	-2%	·	3%
CCCCC#Cc1ccc2c(c1)COc1c3ccccc3nn1-2	2.7µM*	7.1µM*	·	0.35µM*	·	?
COc1cc(S(=O)(=O)N2CCN=C2c2ccccc2)ccc1F	1%	-15%	11µM*	-21%	-3%	2%
C/C(=N\NC(=O)c1ccc(Cl)c(Cl)c1)c1ccccn1	?	-28%	·	17%	·	?
COc1ccc2cc(CCNC(=O)c3ccco3)c(=O)[nH]c2c1	12µM*	1.4µM*	·	1.6µM*	·	10µM*
CCOc1ccc2nc3sc(C(=O)N4CCN(C)CC4)c(N)c3cc2c1	11µM*	25%	17%	-3%	0%	?
CC(C)Oc1ccc(CNC(=O)c2ccc(NC(=O)c3nsc4ccccc34)cc2)cc1	7.6µM*	·	·	·	·	·
Cc1cc(Cl)ccc1Nc1ncccc1C(N)=O	15µM*	?	8.9µM*	26%	-1%	?
Cc1ccc2nc(-c3ccc(N)cc3)sc2c1S(=O)(=O)O	·	·	14µM*	·	·	·
COc1ccc(-c2cn3cccnc3n2)cc1F	8.5µM*	?	16µM*	?	-8%	?
O=C(CN1CCN(Cc2ccccc2Cl)CC1)N/N=C/c1ccccn1	3%	-5%	·	-5%	·	-5%
Cc1cc(C)nc(NC(=S)Nc2cccc(F)c2)c1	?	25%	·	4%	·	3%
C[n+]1cccc(C(=O)N/N=C/c2ccc3c(c2)OCO3)c1	3%	0%	·	-3%	·	2%
Clc1ccc(-c2cc(-c3ccccc3)on2)cc1	0.85µM*	1.3µM*	·	1.4µM*	·	?
O=C(/C=C/c1ccccc1Cl)NNC(=O)c1ccncc1	21µM*	20%	·	2%	·	1%
O=C(N/N=C/C=C/c1ccccc1)c1cccs1	15µM*	1.8µM*	?	?	2%	9%
CC(C)(C)C(=O)Nc1ccc(C(=O)Nc2cc(NC(=O)c3ccc(NC(=O)C(C)(C)C)cc3)cc(C(=O)O)c2)cc1	4.3µM*	30%	·	18%	·	12%
CCN(CC)c1ccc(CNc2ccc(Br)cn2)cc1	?	26%	?	?	0%	10µM*
COc1cccc(NC(=O)COc2ccc(Br)c(C)c2)c1	19µM*	11%	·	-1%	·	15%
Oc1ccc(O)c(-c2cnns2)c1	8.5µM*	-6%	9%	-14%	-1%	-1%
O=C1c2cccnc2C(=O)N1c1cccc(-c2nc3ccccc3o2)c1	3.8µM*	-7%	1%	1%	-2%	3%
